Values joined by “and” are separate entries in the source; they are usually repeats but may differ in a detail not shown here. Equal entries are not always repeated. Records with an inconclusive call do not appear. Active and inactive are the calls of the source. The call rests on the fitted dose curve; in most records, active means well fitted curve in the direction sought with a large enough effect; inconclusive means small, poorly fitted or top-dose-only effect, or another doubt; inactive means no such curve, though single readings can be large; an effect the other way counts as inactive or inconclusive.
Key:
[1] = qHTS Assay for Identifying Gametocytocidal Compounds (AID 743244);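 further: actives lower the fluorescent signal which means gametocytes are killed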; settings: P. falciparum 3D7 stage III-V gametocytes, alamarBlue, 72 h; max response: hits give low values
How it was run: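 Stage III-V P. falciparum 3D7 gametocytes, 20,000 per well, were exposed to compounds for 72 h at 37C, 5% CO2. AlamarBlue was then added for 24 h and viability was read as fluorescence at Ex 525/Em 598 nm.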

[2] = qHTS assay to identify small molecule inhibitors of chordoma cells - UCH-1 (AID 1259355); further: nearly all actives have a fitted effect of over 55% in size
How it was run: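 A 48hr growth-inhibition format: each drug tested at 15 concentrations together with added auranofin, camptothecin, doxorubicin, rubitecan and topotecan, with cell viability quantified as CellTiter-Glo luminescence.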

[3] = qHTS assay to identify small molecule inhibitors of chordoma cells - UCH-2 (AID 1259356); further: series mostly up to about 46 µM
On the % scale 0 is the no-effect control and ±100 the full control effect.

O=C1/C(=C\c2cccs2)CCC/C1=C\c1cccs1
inactive: max response [1] 5.47% | Potency [2] | Potency [3]

NC(=O)CC[C@@H]1NC(=O)[C@H](Cc2ccccc2)NC(=O)[C@H](Cc2ccc(O)cc2)NC(=O)[C@@H](N)CSSC[C@@H](C(=O)N2CCC[C@H]2C(=O)N[C@@H](CCCN=C(N)N)C(=O)NCC(N)=O)NC(=O)[C@H](CC(N)=O)NC1=O
inactive: max response [1] -1.4% and -14.5% | Potency [2] | Potency [3]

O=C(c1cc2ccccc2o1)N1CCN(Cc2ccccc2)CC1
inactive: max response [1] 7.29% | Potency [2] | Potency [3]

NC(=O)[C@H]1O[C@@H](O)[C@H](O)[C@@H](O)[C@@H]1O
inactive: max response [1] -1.37% | Potency [2] | Potency [3]

CCCCCCCCCc1ccc(OCCOCCO)cc1
inactive: max response [1] -0.96% | Potency [2] | Potency [3]

O=C(O)COc1ccccc1/C=N/NC(=O)c1ccncc1
inactive: max response [1] 1.32% | Potency [2] | Potency [3]

CC(CNC(=O)c1cccnc1)NC(=O)c1cccnc1 (stereo not drawn)
inactive: max response [1] -8.6% | Potency [2] | Potency [3]

NCC[C@H](O)C(=O)N[C@@H]1C[C@H](N)[C@@H](O[C@H]2O[C@H](CN)CC[C@H]2N)[C@H](O)[C@H]1O[C@H]1O[C@H](CO)[C@@H](O)[C@H](N)[C@H]1O
inactive: max response [1] -1.8% | Potency [2] | Potency [3]

NC(=O)[C@@H]1CCCN1C(=O)[C@H](Cc1cnc[nH]1)NC(=O)[C@@H]1CCC(=O)N1
inactive: max response [1] 7.17% | Potency [2] | Potency [3]

C=C1CC[C@H](O)CC1=C/C=C1\CCC[C@]2(C)[C@@H]([C@H](C)CCCC(C)(C)O)CC[C@@H]12
inactive: max response [1] -5.02% | Potency [2] | Potency [3]

Cc1cccc(Nc2ncccc2C(=O)O)c1C
inactive: max response [1] 39.6% | Potency [2] | Potency [3]

CCCCC(=O)O[C@H]1CC[C@H]2[C@@H]3CCc4cc(O)ccc4[C@H]3CC[C@]12C
inactive: max response [1] -1.51% | Potency [2] | Potency [3]

C[N+]1(C)[C@@H]2CC(OC(=O)C(O)(c3cccs3)c3cccs3)C[C@H]1[C@@H]1O[C@@H]12 (stereo partly drawn)
inactive: max response [1] 8.38% | Potency [2] | Potency [3]

C[C@H](O)CN(C)C
inactive: max response [1] -4.88% | Potency [2] | Potency [3]

CN1C(C(=O)Nc2ccccn2)C(=O)c2sc(Cl)cc2S1(=O)=O (stereo not drawn)
inactive: max response [1] 11.6% | Potency [2] | Potency [3]

O=C(Cc1cccs1)N[C@@H]1C(=O)N2C(C(=O)[O-])=C(C[n+]3ccccc3)CS[C@H]12
inactive: max response [1] 7.46% | Potency [2] | Potency [3]

CO/N=C(\C(=O)N[C@@H]1C(=O)N2C(C(=O)O)=C(C[N+]3(C)CCCC3)CS[C@H]12)c1csc(N)n1
inactive: max response [1] 15.9% | Potency [2] | Potency [3]

COC(=O)CC[C@H](N)C(=O)O
inactive: max response [1] -4.69% | Potency [2] | Potency [3]

O=C1[O][Bi][O]c2ccccc21
inactive: max response [1] 14.5% | Potency [2] | Potency [3]

O=C(NNCS(=O)(=O)O)c1ccncc1
inactive: max response [1] -7.51% | Potency [2] | Potency [3]

O=C(CO)[C@@H](O)[C@H](O)[C@@H](O)C(=O)O
inactive: max response [1] 23.9% | Potency [2] | Potency [3]

O=c1[nH]c(=O)n([C@H]2C[C@H](O)[C@@H](CO)O2)cc1/C=C/Br
inactive: max response [1] 6.97% | Potency [2] | Potency [3]

O=C(/C=C/c1cccc(F)c1)NC1CC1
inactive: max response [1] -1.6% | Potency [2] | Potency [3]

CC(C)CN(C[C@@H](OP(=O)(O)O)[C@H](Cc1ccccc1)NC(=O)O[C@H]1CCOC1)S(=O)(=O)c1ccc(N)cc1
inactive: max response [1] -7.76% | Potency [2] | Potency [3]

Cc1cc2nc3c(=O)[nH]c(=O)nc-3n(C[C@H](O)[C@H](O)[C@H](O)COP(=O)(O)OP(=O)(O)OC[C@H]3O[C@@H](n4cnc5c(N)ncnc54)[C@H](O)[C@@H]3O)c2cc1C
inactive: max response [1] -3.17% | Potency [2] | Potency [3]

CCCCC(O)c1ccccc1 (stereo not drawn)
inactive: max response [1] -2.26% | Potency [2] | Potency [3]

CC(=O)N[C@@H]([C@@H](O)[C@H](O)[C@H](O)CO)[C@@H](O)CC(=O)C(=O)O
inactive: max response [1] 14.7% | Potency [2] | Potency [3]

CCCCC(CC)CCC(CC(C)C)OS(=O)(=O)O (stereo not drawn)
inactive: max response [1] 17.4% and 3.69% | Potency [2] | Potency [3]

CCCC(=O)O
inactive: max response [1] -0.429% | Potency [2] | Potency [3]

O=C1NCCN1c1ncc([N+](=O)[O-])s1
inactive: max response [1] -6.09% | Potency [2] | Potency [3]

CCN(CC)C(=O)[C@]1(c2ccccc2)C[C@@H]1CN
inactive: max response [1] -1.74% | Potency [2] | Potency [3]

— PubChem BioAssay (NCATS)
